16 molecules from PubChem BioAssay AID624110 (Broad Institute, 2012) can be followed below.

Values without a mark were called inactive.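 Rule for the calls: active = signal falls with dose and the fitted half-maximal concentration is at most twice the highest valid tested dose; inconclusive = flat fit with a moderate signal drop, or unreliable fit; inactive = opposite effect, flat near zero, or potency past limit.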

Sequence of PglD acetyltransferase (Campylobacter jejuni) (O86157 1-203): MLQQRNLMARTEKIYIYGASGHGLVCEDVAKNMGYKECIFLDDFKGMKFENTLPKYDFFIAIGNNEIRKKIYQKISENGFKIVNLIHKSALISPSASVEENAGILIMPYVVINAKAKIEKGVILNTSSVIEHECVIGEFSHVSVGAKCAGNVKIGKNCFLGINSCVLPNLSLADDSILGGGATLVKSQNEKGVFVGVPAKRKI

This assay concerns the target PglD acetyltransferase (Campylobacter jejuni) (UniProt O86157). Put plainly: inhibition of C. jejuni PglD N-acetyltransferase – biochemical, DTNB absorbance, Campylobacter jejuni, cherry-picked samples, dose response (AID 624110). The note with it: purified C. jejuni PglD, DTNB absorbance 412 nm; series mostly up to 19.5 µM; normalized activity % vs neutral control (lower = more inhibition): at the top concentration.
Take `C[C@@H]1CN([C@@H](C)CO)C(=O)c2cc(NC(=O)Nc3ccc(F)cc3)ccc2O[C@@H]1CN(C)CC1CCCCC1`: the “normalized activity % vs neutral control (lower = more inhibition)” value was 6.19% [at 21 µM].
As for `CC(C)NC(=O)N(C)C[C@@H]1Oc2ccc(NC(=O)Cc3cn(C)c4ccccc34)cc2C(=O)N([C@H](C)CO)C[C@H]1C`, the figure is -2.89%.
Next, `C/C=C/c1cnc2c(c1)C(=O)N([C@@H](C)CO)C[C@H](C)[C@@H](CN(C)C(=O)c1cccnc1)O2`: 8.94%; `Cc1noc(C)c1NC(=O)Nc1cccc2c1O[C@H](CN(C)C(=O)Nc1cccc3ccccc13)[C@@H](C)CN([C@H](C)CO)C2=O`: 7.55%; `O=C(N[C@H]1C=C[C@@H](CC(=O)N2CCCCC2)O[C@H]1CO)c1ccc2c(c1)OCO2`: 5.79%.
Next, `COc1ccc(C#Cc2cnc3c(c2)C(=O)N([C@@H](C)CO)C[C@H](C)[C@H](CN(C)CC2CCCC2)O3)cc1`: 1.65%.
For the molecule `CO[C@H]1CN(C)C(=O)c2cc(NC(C)=O)ccc2OC[C@@H](C)NC[C@@H]1C`, the “normalized activity % vs neutral control (lower = more inhibition)” value was 6.89%.
Next, `COCC#Cc1cnc2c(c1)C(=O)N([C@@H](C)CO)C[C@H](C)[C@@H](CN(C)C(=O)C1CCC1)O2`: 6.81% [at 21 µM]; `O=C(C[C@@H]1CC[C@H]2[C@@H](COC[C@H](O)CN2C(=O)Nc2cccc(F)c2)O1)NCc1ccccc1F`: 4.47%; `CC=Cc1ccc2n(c1=O)C[C@@H]1[C@@H](CO)[C@H](C(=O)NCCOC)[C@H]2N1Cc1nccs1` (mixture of isomers): -3.74%.
As for `O=C(C[C@@H]1CC[C@@H]2[C@H](COC[C@@H](O)CN2Cc2ccc(F)cc2)O1)N1CCc2ccccc2C1`, the figure is 3.26%; as for `O=C(C[C@@H]1C[C@@H]2c3cc(NC(=O)NC4CCCCC4)ccc3O[C@@H]2[C@@H](CO)O1)NCc1cccnc1`, 6.3%.
As for `CCC(=O)Nc1ccc2c(c1)OC[C@@H](C)N(Cc1ccccn1)C[C@@H](C)[C@H](OC)CN(C)C2=O`, the figure is 0.696%; as for `CO[C@@H]1CN(C)C(=O)c2ccc(NS(C)(=O)=O)cc2OC[C@@H](C)N(C(=O)C2CCOCC2)C[C@H]1C`, -0.403%; as for `C[C@H]1CN([C@@H](C)CO)C(=O)c2cccc(NC(=O)Nc3ccccc3)c2O[C@H]1CN(C)C`, 1.83% [at 21 µM].
For the molecule `CC(=O)N[C@H]1CC[C@H](CC(=O)NCc2ccc(Cl)cc2)O[C@H]1CO`, the “normalized activity % vs neutral control (lower = more inhibition)” value was -3.66%.
